About 79,000 compounds went through this panel and 15% of them were active in at least one assay; those are over-represented in the sample as a whole. The source made the active and inactive calls. No stated cut-off is given here; in the data, active means growth inhibition above about 70%; inactive means the rest.
Assay: NCI Yeast Anticancer Drug Screen. Data for the sgs1 mgt1 strain (AID 161);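 further: 0% = growth of cultures given vehicle only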
Settings: S. cerevisiae sgs1 mgt1 strain, at 50.0 µM, stronger effect = higher value
Summary of the method: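 Mutant yeast exposed to compound; growth scored against vehicle-only wells.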

Structure (SMILES) | growth inhibition
CCCCC1CC(c2ccc(Cl)cc2)=NO1 (stereo not given) | 16.6% (inactive)
OC1C(O)C2CC1C1C2C2(Cl)CC1(Cl)C(Cl)=C2Cl (stereo not given) | 1.5% (inactive)
BrCCC[n+]1ccc2ccccc2c1-c1nccc2ccccc12 | 54.2% (inactive)
CCOC(=O)c1ccc(NC(=O)Nc2cc(Cl)ccc2OC)cc1 | 21% (inactive)
CC1(C)CC(C(N)=O)C(=O)O1 (stereo not given) | -21.6% (inactive)
CCCCCCCN(CCCCCCC)CC(O)c1c(OC)c2ccccc2c2ccccc12 (stereo not given) | 96.2% (active)
C/C=C/C(=O)Oc1ccccc1/C=C/C(=O)CCCCCC | 23.6% (inactive)
CCCCCCCCCCCCCCCCCCOC(=O)c1cccnc1 | 15.8% (inactive)
O=NNc1ccc(Sc2ccccc2)cn1 | -3.75% (inactive)
CCOC(=O)C(=O)Cc1ccccn1 | -6.5% (inactive)
CCNC(=O)c1ccccc1C(=O)c1ccccc1 | 6.55% (inactive)
CCOc1ncc(C(O)c2ccc(F)cc2)c(OCC)n1 (stereo not given) | 1.15% (inactive)
CCOC(=O)Nc1cccc(Cl)c1 | 18.9% (inactive)
COc1ccc(-c2c3nc(c(-c4ccc(OC)cc4)c4[n-]c(c(-c5ccc(OC)cc5)c5nc(c(-c6ccc(OC)cc6)c6[n-]c2c2ccccc62)-c2ccccc2-5)c2ccccc42)-c2ccccc2-3)cc1.[Zn+2] | -29.9% (inactive)
COc1ccc(C(CN)c2ccc(N)cc2)cc1 (stereo not given) | 1.6% (inactive)
Cc1ccc(-c2cn3c(nc4ccccc43)c(-c3ccccc3)n2)cc1 | -41.6% (inactive)
COc1ccc(/C=[N+](\[O-])[C@H](COCc2ccccc2)c2ccccc2)cc1 | 0.05% (inactive)
COc1ccc(C)c2c1CCCC2 | -5.05% (inactive)
CCOC(=O)/N=c1/nc(N(C)C)ss1 | 4.15% (inactive)
O=C1OC(c2ccccc2)=N/C1=C/c1c(-c2ccccc2)c(-c2ccccc2)c2n1CCC2 | 3.05% (inactive)

Structure (SMILES) | growth inhibition
Nc1ccccc1C(=O)ONC(=O)c1ccccc1 | 99.5% (active)
CCN(CC)S(=O)(=O)c1ccc(S(C)(=O)=O)cc1 | -8.05% (inactive)
CC(C)CC(=O)c1ccc2ccccc2c1O | 6.7% (inactive)
O=S(O)OS(=O)O | -15.6% (inactive)
Cc1cccc(-c2nc(N)nc(N)n2)c1 | -1.05% (inactive)
C(=N\N1CCN(/N=C/c2ccc3ccccc3n2)CC1)/c1ccc2ccccc2n1 | 11.9% (inactive)
CN(C1CCCCC1)S(=O)(=O)c1ccc(N)cc1 | 12% (inactive)
C=CCC12CC(COc3ccccc3C(N)=O)OC1=Nc1ccccc1NC2=O (stereo not given) | -27.6% (inactive)
COc1ccccc1NC(=O)CC(=O)n1nc(-c2ccccc2)c(N=Nc2ccccc2[N+](=O)[O-])c1-c1ccccc1 | 27.9% (inactive)
Nc1nc(N)c2nc(-c3ccc(N(CCO)CCO)cc3)c(N)nc2n1 | -11.9% (inactive)
CCOC(=O)/C(I)=C/c1cc(OC)c(OC)c(OC)c1 | 4.6% (inactive)
CCCCOCCOCCOS(=O)(=O)c1ccc(C)cc1 | 12.6% (inactive)
COC1(OC)CC2OC1C1N=NN(C(=O)OC(C)(C)C)C21 (stereo not given) | 6.8% (inactive)
COc1ccc(C2(C)OCCCC2([NH-])C[NH-])cc1.[Cl][Pt+2][Cl] (stereo not given) | -2.95% (inactive)
COC(=O)/C=C/c1ccccc1 | -15.6% (inactive)
Cn1cc(C(=O)C2CCCCC2)ccc1=O | -2.6% (inactive)
O=Cc1cc2ccccc2c2ccccc12 | 5.45% (inactive)
CCCC1=C(c2ccc(OC)cc2)Cc2cc(OC)ccc21 | -1.05% (inactive)
O=C(NCCCCCCNC(=O)C1CCCNC1)C1CCCNC1 (stereo not given) | 13.8% (inactive)
CC(C)NC(N)=O | 26.4% (inactive)

Assay: NCI Yeast Anticancer Drug Screen. Data for the cln2 rad14 strain (AID 165);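 further: 0% = growth equal to vehicle treated cultures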
Settings: S. cerevisiae cln2 rad14 strain, at 50.0 µM, stronger effect = higher value
Summary of the method: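 cln2 rad14 yeast strain; compound exposure; growth inhibition read vs vehicle controls.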

Structure (SMILES) | growth inhibition
CCCCC1CC(c2ccc(Cl)cc2)=NO1 (stereo not given) | -1.55% (inactive)
OC1C(O)C2CC1C1C2C2(Cl)CC1(Cl)C(Cl)=C2Cl (stereo not given) | -1.35% (inactive)
BrCCC[n+]1ccc2ccccc2c1-c1nccc2ccccc12 | 33.2% (inactive)
CCOC(=O)c1ccc(NC(=O)Nc2cc(Cl)ccc2OC)cc1 | -2.9% (inactive)
CC1(C)CC(C(N)=O)C(=O)O1 (stereo not given) | -25.9% (inactive)
CCCCCCCN(CCCCCCC)CC(O)c1c(OC)c2ccccc2c2ccccc12 (stereo not given) | 93% (active)
C/C=C/C(=O)Oc1ccccc1/C=C/C(=O)CCCCCC | 8.25% (inactive)
CCCCCCCCCCCCCCCCCCOC(=O)c1cccnc1 | 20.7% (inactive)
O=NNc1ccc(Sc2ccccc2)cn1 | -8.55% (inactive)
CCOC(=O)C(=O)Cc1ccccn1 | -16.3% (inactive)
CCNC(=O)c1ccccc1C(=O)c1ccccc1 | 12.8% (inactive)
CCOc1ncc(C(O)c2ccc(F)cc2)c(OCC)n1 (stereo not given) | -52.4% (inactive)
CCOC(=O)Nc1cccc(Cl)c1 | 9.65% (inactive)
COc1ccc(-c2c3nc(c(-c4ccc(OC)cc4)c4[n-]c(c(-c5ccc(OC)cc5)c5nc(c(-c6ccc(OC)cc6)c6[n-]c2c2ccccc62)-c2ccccc2-5)c2ccccc42)-c2ccccc2-3)cc1.[Zn+2] | 6.75% (inactive)
COc1ccc(C(CN)c2ccc(N)cc2)cc1 (stereo not given) | 2.9% (inactive)
Cc1ccc(-c2cn3c(nc4ccccc43)c(-c3ccccc3)n2)cc1 | -53.4% (inactive)
COc1ccc(/C=[N+](\[O-])[C@H](COCc2ccccc2)c2ccccc2)cc1 | -1.6% (inactive)
COc1ccc(C)c2c1CCCC2 | -60.2% (inactive)
CCOC(=O)/N=c1/nc(N(C)C)ss1 | -19.6% (inactive)
O=C1OC(c2ccccc2)=N/C1=C/c1c(-c2ccccc2)c(-c2ccccc2)c2n1CCC2 | 25.5% (inactive)

Structure (SMILES) | growth inhibition
Nc1ccccc1C(=O)ONC(=O)c1ccccc1 | 99% (active)
CCN(CC)S(=O)(=O)c1ccc(S(C)(=O)=O)cc1 | -60.1% (inactive)
CC(C)CC(=O)c1ccc2ccccc2c1O | -12.2% (inactive)
O=S(O)OS(=O)O | -0.4% (inactive)
Cc1cccc(-c2nc(N)nc(N)n2)c1 | 18.6% (inactive)
C(=N\N1CCN(/N=C/c2ccc3ccccc3n2)CC1)/c1ccc2ccccc2n1 | 26.5% (inactive)
CN(C1CCCCC1)S(=O)(=O)c1ccc(N)cc1 | 11.4% (inactive)
C=CCC12CC(COc3ccccc3C(N)=O)OC1=Nc1ccccc1NC2=O (stereo not given) | -1.8% (inactive)
COc1ccccc1NC(=O)CC(=O)n1nc(-c2ccccc2)c(N=Nc2ccccc2[N+](=O)[O-])c1-c1ccccc1 | 0.5% (inactive)
Nc1nc(N)c2nc(-c3ccc(N(CCO)CCO)cc3)c(N)nc2n1 | -34.9% (inactive)
CCOC(=O)/C(I)=C/c1cc(OC)c(OC)c(OC)c1 | 13.9% (inactive)
CCCCOCCOCCOS(=O)(=O)c1ccc(C)cc1 | 5% (inactive)
COC1(OC)CC2OC1C1N=NN(C(=O)OC(C)(C)C)C21 (stereo not given) | 21.6% (inactive)
COc1ccc(C2(C)OCCCC2([NH-])C[NH-])cc1.[Cl][Pt+2][Cl] (stereo not given) | 21.6% (inactive)
COC(=O)/C=C/c1ccccc1 | -1.2% (inactive)
Cn1cc(C(=O)C2CCCCC2)ccc1=O | 15.9% (inactive)
O=Cc1cc2ccccc2c2ccccc12 | -16.8% (inactive)
CCCC1=C(c2ccc(OC)cc2)Cc2cc(OC)ccc21 | -2.4% (inactive)
O=C(NCCCCCCNC(=O)C1CCCNC1)C1CCCNC1 (stereo not given) | 15.8% (inactive)
CC(C)NC(N)=O | 19.1% (inactive)

Reference: PubChem BioAssay (NCI)
